PREPL inhibitor = inhibits the human prolyl oligopeptidase-like enzyme | Q4J6C6 | recombinant PREPL, fluorescence polarization activity-based probe | inhibition, % at 5.96 µM | actives 0.68% (n = 320,000) | AID 2751; in the data active = inhibition above about 43%
CHT block = human CHT choline transport inhibition; CHT-expressing cells, membrane potential dye, choline response; hits give low values; actives 0.86% (n = 310,000); B-score at 10 µM;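 active = B-score over 3 SD under the library average, and starting fluorescence ratio not unusually high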;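 note: choline stimulus applied at its EC90 after an EC20 pre-addition; B-score computed on integrated fluorescence ratio after choline addition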
Target sequence (Q9GZV3 whole entry, looked up): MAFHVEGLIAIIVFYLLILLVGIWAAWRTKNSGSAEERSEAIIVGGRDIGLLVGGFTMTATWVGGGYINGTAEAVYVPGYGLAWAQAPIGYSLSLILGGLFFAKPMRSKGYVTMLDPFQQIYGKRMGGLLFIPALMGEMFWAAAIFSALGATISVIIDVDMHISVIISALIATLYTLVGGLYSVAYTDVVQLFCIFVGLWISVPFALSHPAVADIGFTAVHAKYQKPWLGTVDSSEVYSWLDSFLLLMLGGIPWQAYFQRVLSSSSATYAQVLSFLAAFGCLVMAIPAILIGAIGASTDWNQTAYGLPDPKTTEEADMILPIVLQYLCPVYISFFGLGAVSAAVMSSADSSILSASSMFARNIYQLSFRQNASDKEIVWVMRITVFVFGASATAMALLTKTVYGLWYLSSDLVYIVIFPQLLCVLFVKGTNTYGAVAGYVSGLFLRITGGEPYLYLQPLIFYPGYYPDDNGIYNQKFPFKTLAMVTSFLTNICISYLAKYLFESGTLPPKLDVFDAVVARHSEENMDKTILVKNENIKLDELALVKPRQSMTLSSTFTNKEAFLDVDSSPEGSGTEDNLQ
AI-2 QS mod = modulators of Vibrio harveyi AI-2 quorum sensing system. Vibrio harveyi JMH597 AI-2 luminescence/OD600 ratio, 9 h; hits give low values; strain lacks LuxN and CqsS sensors; 0 = neutral-control median. activity change, % at 7.5 µM. actives 0.4% (n = 300,000); in the data active = activity change below about -75%, passing the limit was not always enough;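 note: luminescence divided by OD600 gain over 9 h not by final OD600 alone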
ALR H2O2 inh = blocks human ALR sulfhydryl oxidase activity; P55789; purified ALR, DTT oxidation, H2O2 HRP-luminol luminescence; inhibition, % (test concentration not listed); actives 3.8% (n = 290,000); AID 485317;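 active = mean replicate inhibition above about 79%, with every replicate also reaching it, limit read from the data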
CHT allo act = allosteric activators of human choline transporter CHT. actives 0.49% (n = 310,000). CHT-expressing cells, membrane potential dye, choline EC20; hits give high values; LV-AA mutant CHT in HEK293 cells. Q9GZV3. B-score at 10 µM;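 active = initial fluorescence not abnormally high and integrated response B-score, plate-corrected, over 3 SD above library mean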
Of the large screens only hits and unclear results are named; the others gave an inactive call. The list is not random: actives were taken first. Their share in the collection is about 5%.

O=C(CCN1CCOCC1)c1ccccc1	none
C=CCn1c(N)cc(=O)nc1SCC(=O)Nc1ccc(C(=O)OCC)cc1	ALR H2O2 inh 99
S=c1[nH]cc(-c2ccccc2)n1-c1ccccc1Cl	ALR H2O2 inh 90
Oc1ccccc1N1CCN(C(c2ccccc2)c2ccccc2)CC1	none (no result: AI-2 QS mod)
CN1CCN(c2nc(Nc3ccc(F)cc3)nc(Nc3ccc(F)cc3)n2)CC1	ALR H2O2 inh 91
O=C(CSc1nnc(CNc2ccc(F)cc2)o1)c1ccccc1	none
CC(=O)Nc1ccc(S(=O)(=O)NNC(=O)c2ccc(C)cc2)cc1	none
CC(C)N(C(=O)Cn1cc(S(=O)(=O)CC(=O)Nc2ccccc2)c2ccccc21)C(C)C	none
Cc1cc(Br)cc(C)c1NC(=S)NC(=O)CC(C)C	ALR H2O2 inh 90.3
CC(NC(=O)CCNC(=O)N1CCn2c1nc1ccccc12)c1ccccc1 (centres undefined)	ALR H2O2 inh 96.8
Cc1cc(Nc2ccc(N(C)C)cc2)n2ncnc2n1	ALR H2O2 inh 98
CCCCN1C(=O)C(O)(CC(=O)c2c(C)n[nH]c2C)c2cc(Br)ccc21 (centres undefined)	none
CCCn1cnc2cc(NCc3cccs3)ccc21	none (no result: ALR H2O2 inh)
Cc1nc(CN(C)C(=O)CC2C(=O)NCCN2Cc2ccc(-c3ccccc3)cc2)cs1 (centres undefined)	none
Cc1cc(NC(c2ccc(Cl)cc2)c2ccc3cccnc3c2O)no1 (centres undefined)	AI-2 QS mod -93
CC1(C)CC(=O)C2=C(C1)Oc1nc3ccccc3cc1C2C(C#N)C#N (centres undefined)	ALR H2O2 inh 80.0
CC(C)C(c1nnnn1Cc1ccc(F)cc1)N1CCN(c2ccc(O)cc2)CC1 (centres undefined)	ALR H2O2 inh 100
CC(=O)Nc1ccc(S(=O)(=O)Nc2cccc3[nH]ncc23)cc1	none
Cc1cc(NC(=O)c2ccco2)sc1C	ALR H2O2 inh 98 (no result: CHT block, AI-2 QS mod, CHT allo act)
COc1ccc(N2CCN(C(=O)CCNC(=O)c3ccc(C(C)(C)C)cc3)CC2)cc1	ALR H2O2 inh 86
O=C(COc1ccc(Nc2ccccc2)cc1)Nc1ccncc1	ALR H2O2 inh 90
COC(=O)c1ccc(N2CCN(c3ccccc3)CC2)c(N)c1	none (no result: ALR H2O2 inh)
CC(=O)c1cc(CN2C(=O)CCC2=O)cs1	none
O=c1[nH]c(=S)[nH]c2sccc12	ALR H2O2 inh 97.3
CC1CC(Nc2ccccc2N)=CC(=O)O1 (centres undefined)	ALR H2O2 inh 86.4
COc1ccc(CCNC(=O)Cc2ccc(OCc3ccccc3)c(OC)c2[N+](=O)[O-])cc1OCc1ccccc1	none (no result: ALR H2O2 inh)
CNC(=S)N(CCc1c(C)[nH]c2ccc(C)cc12)Cc1cccnc1	none (no result: ALR H2O2 inh)
O=C(Nc1ccncc1)c1ccc(NS(=O)(=O)c2ccc3[nH]c(=O)[nH]c3c2)cc1	none
CCCCn1nc(C(=O)Nc2c(C)n(C)n(-c3ccccc3)c2=O)c2ccccc2c1=O	none (no result: CHT block, AI-2 QS mod, CHT allo act)
O=C(O)CC1S/C(=N\N=C/c2ccccc2)N(c2ccc(O)cc2)C1=O (centres undefined)	none
NCCc1nc(-c2ccccc2)cs1	none
CCOC(=O)N1CCN(CC(O)c2ccc3c(c2)CCN3)CC1 (centres undefined)	ALR H2O2 inh 82
O=C(C1CCCN(Cc2ccc(Br)cc2)C1)N1CCCCC1 (centres undefined)	ALR H2O2 inh 89.5
CCOC(=O)N1CCC(NC(=O)CSCc2nc(-c3ccccc3Cl)oc2C)CC1	none
C/C(=N\NC(=O)C1CC1)c1ccc2c(c1)OCCO2	none
C=CCn1c(SCC(=O)Nc2ccc(OC)cc2)nc2c([nH]c3ccccc32)c1=O	none
CCOc1cc(/C=C(\C#N)c2[nH]nc(N)c2C#N)ccc1O	PREPL inhibitor 52, ALR H2O2 inh 99
NS(=O)(=O)c1ccc(NC(=S)NC2CCCCCC2)cc1	ALR H2O2 inh 95.8
Cc1oc(-c2ccc(Cl)cc2)nc1CS(=O)CC(=O)NCCN1CCCCCC1 (centres undefined)	ALR H2O2 inh 99
CCOc1ccccc1C1C(C#N)=C(N)Oc2cc(N)ccc21 (centres undefined)	ALR H2O2 inh 98
C=C(C)COc1cc2oc(=O)c(CC(=O)N3C[C@H]4C[C@@H](C3)c3cccc(=O)n3C4)c(C)c2cc1Cl	none (no result: ALR H2O2 inh)
CC(=O)Nc1ccc(S(=O)(=O)NNc2cccc(C)c2)cc1	ALR H2O2 inh 98.7
COC(=O)CCc1nc2ccccc2[nH]c1=O	none
COc1cc(/C=N/NC(=S)Nc2cccc(C(=O)O)c2)ccc1O	ALR H2O2 inh 99.0
COc1ccc2c(c1)N(C)/C(=C/c1cccc[n+]1C)S2	ALR H2O2 inh 97
COc1ccc2[nH]cc(CCNC(=S)NC3CCCC3)c2c1	none
COc1ccc(-c2nc3ccccc3nc2-c2ccccc2)cc1	none
CCC(C(=O)OCC(=O)Nc1ccc(F)cc1)c1ccccc1 (centres undefined)	none (no result: CHT block, AI-2 QS mod, CHT allo act)
CCOc1ccc2nc(NC(=O)CS(=O)(=O)c3ccccc3)sc2c1	none
Cc1cc(C(=O)NC2CCCc3c2cnn3-c2ccc(C)c(C)c2)no1 (centres undefined)	ALR H2O2 inh 89
Cc1ccc(NC2c3ncccc3C(=O)N2C2CCCCC2)cc1C (centres undefined)	ALR H2O2 inh 92
CCn1c2ccccc2c2cc(NC(=O)CSc3nnc(C4CC4)n3Cc3ccco3)ccc21	ALR H2O2 inh 98
O=C(Nc1ccc([N+](=O)[O-])cc1)c1cc2ccccc2nc1Cl	none (no result: ALR H2O2 inh)
CCc1c(C)nc(SCc2cccnc2)[nH]c1=O	ALR H2O2 inh 99
COc1ccccc1-n1c(-c2ccccc2)c[nH]c1=S	none (no result: PREPL inhibitor, CHT block, ALR H2O2 inh, CHT allo act)
COc1ccc(CNC(=O)c2ccc3c(c2)N(C)CCS3)cc1	ALR H2O2 inh 96
O=C(NNC(=O)C1[C@H]2CCCC[C@@H]12)c1ccc(=O)oc1 (some centres undefined)	ALR H2O2 inh 96
Cc1ccc(NC(=O)C2CCCN(c3ncnc4c3nc3n4CCCCC3)C2)nc1 (centres undefined)	none
COc1cc(-c2nc3ccc4ccccc4c3c3c2CCC3)ccc1O	ALR H2O2 inh 96.2
Cc1ccc(NC2CCCN(C(=O)c3ccc(F)cc3)C2)cc1C (centres undefined)	ALR H2O2 inh 90
CCN(Cc1ccccc1)c1ccc(/C=N/N2CCOCC2)cc1	ALR H2O2 inh 98
CCOP(=O)(OCC)C(NC(=O)Nc1ccc(C)cc1)C(N)=O (centres undefined)	none
O=C(Cc1ccccc1)NNC(=O)C1CC=CCC1 (centres undefined)	none
Nc1nccnc1C(=O)OCC(=O)c1ccc[nH]1	none
CC(Sc1n[nH]c(N)n1)C(=O)Nc1cccc2ccccc12 (centres undefined)	none (no result: CHT block, AI-2 QS mod, CHT allo act)
c1ccc(-n2cnc3cc(NCc4ccncc4)ccc32)cc1	ALR H2O2 inh 99.1
